Assay results reported in ChEMBL document CHEMBL1961873, “Compounds: GSK PKIS; Assays: Nanosyn kinase panel” (2012).

Columns and labels:
[1] = biological target: Sphingosine kinase 1 (Homo sapiens) (UniProt Q9NYA1); details: at 1 µM;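 also: mean SPHK1 inhibition value reported from the GSK PKIS kinase panel screen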
[2] = biological target: T1, Sphingosine kinase 2 (Homo sapiens) (UniProt Q9NRA0); details: at 0.1 µM
T1 sequence (whole entry): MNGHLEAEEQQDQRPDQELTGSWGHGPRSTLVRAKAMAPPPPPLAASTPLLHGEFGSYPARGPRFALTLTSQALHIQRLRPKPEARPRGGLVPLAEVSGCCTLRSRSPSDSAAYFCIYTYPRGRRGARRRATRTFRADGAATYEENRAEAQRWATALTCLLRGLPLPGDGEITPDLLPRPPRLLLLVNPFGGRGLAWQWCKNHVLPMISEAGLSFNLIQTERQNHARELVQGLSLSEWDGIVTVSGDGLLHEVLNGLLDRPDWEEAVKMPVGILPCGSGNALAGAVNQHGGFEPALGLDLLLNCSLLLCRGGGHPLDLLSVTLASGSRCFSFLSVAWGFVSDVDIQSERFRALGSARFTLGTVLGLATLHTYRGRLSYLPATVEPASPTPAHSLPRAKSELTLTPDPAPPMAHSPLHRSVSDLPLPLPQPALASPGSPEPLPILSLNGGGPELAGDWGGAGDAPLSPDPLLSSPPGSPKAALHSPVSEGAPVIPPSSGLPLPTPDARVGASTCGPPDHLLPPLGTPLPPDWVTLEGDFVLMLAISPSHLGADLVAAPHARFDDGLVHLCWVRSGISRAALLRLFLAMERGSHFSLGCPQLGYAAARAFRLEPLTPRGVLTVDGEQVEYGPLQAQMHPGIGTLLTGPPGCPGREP

[3] = biological target: T1, Sphingosine kinase 2 (Homo sapiens); details: at 1 µM
[4] = biological target: Casein kinase II subunit alpha (Homo sapiens) (UniProt P68400); details: at 0.1 µM
Sequence of Casein kinase II subunit alpha (Homo sapiens) (P68400 whole entry, looked up): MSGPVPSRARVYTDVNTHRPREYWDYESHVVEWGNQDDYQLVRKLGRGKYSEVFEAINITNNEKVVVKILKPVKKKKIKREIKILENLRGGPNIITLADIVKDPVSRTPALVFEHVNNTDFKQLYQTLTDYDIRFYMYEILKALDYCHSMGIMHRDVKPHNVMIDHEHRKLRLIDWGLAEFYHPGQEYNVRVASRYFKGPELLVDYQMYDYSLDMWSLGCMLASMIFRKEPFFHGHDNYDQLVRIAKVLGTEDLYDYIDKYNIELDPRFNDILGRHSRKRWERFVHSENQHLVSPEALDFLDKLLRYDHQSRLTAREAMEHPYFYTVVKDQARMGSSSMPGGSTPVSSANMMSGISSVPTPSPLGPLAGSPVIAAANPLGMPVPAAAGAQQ

[5] = biological target: Casein kinase II subunit alpha (Homo sapiens) (UniProt P68400); details: at 1 µM
[6] = biological target: T2, Inhibitor of nuclear factor kappa-B kinase subunit alpha (Homo sapiens) (UniProt O15111); details: at 0.1 µM
T2 sequence (whole entry): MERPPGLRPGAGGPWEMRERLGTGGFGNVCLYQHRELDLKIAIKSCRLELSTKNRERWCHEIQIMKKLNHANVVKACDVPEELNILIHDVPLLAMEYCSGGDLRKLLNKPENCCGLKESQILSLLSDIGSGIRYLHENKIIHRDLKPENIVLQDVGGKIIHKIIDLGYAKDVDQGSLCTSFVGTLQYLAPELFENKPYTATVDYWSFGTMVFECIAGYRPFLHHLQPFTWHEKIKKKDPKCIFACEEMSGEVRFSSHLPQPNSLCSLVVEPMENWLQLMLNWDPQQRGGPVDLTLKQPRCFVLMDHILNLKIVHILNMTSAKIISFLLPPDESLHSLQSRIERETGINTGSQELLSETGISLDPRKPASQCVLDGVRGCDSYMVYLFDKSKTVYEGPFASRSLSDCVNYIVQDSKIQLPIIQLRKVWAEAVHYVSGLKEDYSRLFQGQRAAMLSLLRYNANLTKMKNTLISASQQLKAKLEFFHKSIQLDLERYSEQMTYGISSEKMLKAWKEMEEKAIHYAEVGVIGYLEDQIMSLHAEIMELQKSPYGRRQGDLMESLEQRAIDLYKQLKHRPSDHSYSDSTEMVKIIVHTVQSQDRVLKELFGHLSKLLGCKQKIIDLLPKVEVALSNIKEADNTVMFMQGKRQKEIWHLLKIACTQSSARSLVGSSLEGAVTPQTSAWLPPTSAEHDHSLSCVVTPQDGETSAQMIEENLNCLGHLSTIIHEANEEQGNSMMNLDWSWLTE

[7] = biological target: T2, Inhibitor of nuclear factor kappa-B kinase subunit alpha (Homo sapiens); details: at 1 µM
[8] = biological target: T3, Inhibitor of nuclear factor kappa-B kinase subunit beta (Homo sapiens) (UniProt O14920); details: at 0.1 µM
T3 sequence (whole entry): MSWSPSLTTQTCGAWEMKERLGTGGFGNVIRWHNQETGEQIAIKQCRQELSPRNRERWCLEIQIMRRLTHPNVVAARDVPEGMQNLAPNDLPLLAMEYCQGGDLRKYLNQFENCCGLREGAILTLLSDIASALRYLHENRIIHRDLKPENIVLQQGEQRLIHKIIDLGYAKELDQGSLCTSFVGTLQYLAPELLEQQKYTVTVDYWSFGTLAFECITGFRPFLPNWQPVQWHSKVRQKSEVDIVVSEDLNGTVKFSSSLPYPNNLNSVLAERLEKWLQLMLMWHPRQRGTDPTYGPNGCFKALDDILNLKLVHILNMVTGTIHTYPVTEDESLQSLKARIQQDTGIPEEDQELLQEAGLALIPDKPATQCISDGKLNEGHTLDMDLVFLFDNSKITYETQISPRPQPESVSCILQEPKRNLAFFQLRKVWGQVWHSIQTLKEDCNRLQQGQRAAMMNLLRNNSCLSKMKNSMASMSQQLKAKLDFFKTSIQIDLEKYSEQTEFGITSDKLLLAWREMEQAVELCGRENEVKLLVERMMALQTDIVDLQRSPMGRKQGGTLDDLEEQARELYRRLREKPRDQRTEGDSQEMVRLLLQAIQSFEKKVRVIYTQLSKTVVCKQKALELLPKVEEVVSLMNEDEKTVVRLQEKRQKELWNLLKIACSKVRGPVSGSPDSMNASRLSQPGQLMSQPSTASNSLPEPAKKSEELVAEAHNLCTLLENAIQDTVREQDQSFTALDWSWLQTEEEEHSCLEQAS

[9] = biological target: T3, Inhibitor of nuclear factor kappa-B kinase subunit beta (Homo sapiens); details: at 1 µM
[10] = biological target: T4, Inhibitor of nuclear factor kappa-B kinase subunit epsilon (Homo sapiens) (UniProt Q14164); details: at 0.1 µM
T4 sequence (whole entry): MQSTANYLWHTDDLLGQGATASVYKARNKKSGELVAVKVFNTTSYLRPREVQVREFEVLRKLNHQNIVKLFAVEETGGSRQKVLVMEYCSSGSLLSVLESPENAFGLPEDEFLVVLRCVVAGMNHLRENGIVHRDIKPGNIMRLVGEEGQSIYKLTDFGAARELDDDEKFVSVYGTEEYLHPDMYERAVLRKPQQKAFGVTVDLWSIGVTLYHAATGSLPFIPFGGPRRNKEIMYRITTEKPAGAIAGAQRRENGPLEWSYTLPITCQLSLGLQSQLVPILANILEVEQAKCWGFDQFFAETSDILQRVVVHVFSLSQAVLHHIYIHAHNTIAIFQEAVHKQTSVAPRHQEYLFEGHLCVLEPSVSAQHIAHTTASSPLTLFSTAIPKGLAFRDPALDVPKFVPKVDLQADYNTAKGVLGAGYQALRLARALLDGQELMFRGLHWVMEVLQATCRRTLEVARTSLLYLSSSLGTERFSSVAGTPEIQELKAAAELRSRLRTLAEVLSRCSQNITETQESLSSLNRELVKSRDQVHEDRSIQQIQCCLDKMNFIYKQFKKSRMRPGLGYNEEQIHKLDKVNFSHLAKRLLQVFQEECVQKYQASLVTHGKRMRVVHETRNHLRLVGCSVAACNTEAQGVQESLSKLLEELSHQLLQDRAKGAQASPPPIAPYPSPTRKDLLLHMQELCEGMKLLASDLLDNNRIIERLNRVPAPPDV

[11] = biological target: T4, Inhibitor of nuclear factor kappa-B kinase subunit epsilon (Homo sapiens); details: at 1 µM
[12] = biological target: T5, Serine/threonine-protein kinase Nek1 (Homo sapiens) (UniProt Q96PY6); details: at 0.1 µM
T5 sequence (whole entry): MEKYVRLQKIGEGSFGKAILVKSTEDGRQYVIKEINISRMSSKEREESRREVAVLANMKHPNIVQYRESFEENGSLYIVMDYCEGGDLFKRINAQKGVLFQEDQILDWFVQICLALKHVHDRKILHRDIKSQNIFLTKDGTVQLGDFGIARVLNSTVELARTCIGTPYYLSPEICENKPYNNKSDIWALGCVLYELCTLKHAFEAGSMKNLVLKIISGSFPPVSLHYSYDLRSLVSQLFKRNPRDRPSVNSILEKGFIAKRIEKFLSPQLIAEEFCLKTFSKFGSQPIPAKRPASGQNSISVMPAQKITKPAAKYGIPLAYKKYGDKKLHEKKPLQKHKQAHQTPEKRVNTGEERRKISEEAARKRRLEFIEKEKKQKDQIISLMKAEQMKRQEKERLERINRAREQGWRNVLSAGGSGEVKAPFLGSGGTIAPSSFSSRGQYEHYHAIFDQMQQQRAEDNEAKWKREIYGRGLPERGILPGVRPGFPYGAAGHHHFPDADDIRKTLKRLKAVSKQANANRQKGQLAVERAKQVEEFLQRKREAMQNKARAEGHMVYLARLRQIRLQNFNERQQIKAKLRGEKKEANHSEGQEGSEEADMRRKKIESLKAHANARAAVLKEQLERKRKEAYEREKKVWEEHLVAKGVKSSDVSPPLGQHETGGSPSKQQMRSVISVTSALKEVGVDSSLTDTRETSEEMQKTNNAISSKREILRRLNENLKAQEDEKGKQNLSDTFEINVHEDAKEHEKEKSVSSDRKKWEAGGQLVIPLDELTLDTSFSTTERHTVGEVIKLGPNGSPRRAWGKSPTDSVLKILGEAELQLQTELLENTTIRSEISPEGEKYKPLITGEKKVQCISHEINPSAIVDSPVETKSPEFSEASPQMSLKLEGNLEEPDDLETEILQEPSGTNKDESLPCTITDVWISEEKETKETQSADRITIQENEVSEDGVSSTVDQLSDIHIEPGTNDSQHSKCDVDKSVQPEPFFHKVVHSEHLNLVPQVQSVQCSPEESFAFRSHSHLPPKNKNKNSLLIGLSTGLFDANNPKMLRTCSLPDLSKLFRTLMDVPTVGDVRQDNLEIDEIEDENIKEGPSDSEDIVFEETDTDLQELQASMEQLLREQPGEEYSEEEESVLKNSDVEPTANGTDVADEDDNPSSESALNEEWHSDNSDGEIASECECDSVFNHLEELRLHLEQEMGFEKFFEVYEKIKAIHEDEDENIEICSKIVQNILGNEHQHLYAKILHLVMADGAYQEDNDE

[13] = biological target: T5, Serine/threonine-protein kinase Nek1 (Homo sapiens); details: at 1 µM
[14] = biological target: T6, Serine/threonine-protein kinase Nek2 (Homo sapiens) (UniProt P51955); details: at 0.1 µM
T6 sequence (whole entry): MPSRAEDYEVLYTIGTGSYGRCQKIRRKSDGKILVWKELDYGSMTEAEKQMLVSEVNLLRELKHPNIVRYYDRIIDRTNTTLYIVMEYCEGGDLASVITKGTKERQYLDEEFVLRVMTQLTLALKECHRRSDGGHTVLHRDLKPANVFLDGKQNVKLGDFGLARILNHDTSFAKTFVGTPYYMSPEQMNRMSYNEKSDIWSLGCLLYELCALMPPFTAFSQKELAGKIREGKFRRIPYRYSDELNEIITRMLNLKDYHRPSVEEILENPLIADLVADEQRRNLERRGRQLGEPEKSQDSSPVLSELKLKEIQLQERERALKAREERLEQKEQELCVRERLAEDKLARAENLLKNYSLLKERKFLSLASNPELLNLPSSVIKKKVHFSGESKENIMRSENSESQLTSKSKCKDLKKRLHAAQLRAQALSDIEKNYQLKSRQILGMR

[15] = biological target: T6, Serine/threonine-protein kinase Nek2 (Homo sapiens); details: at 1 µM
[16] = biological target: Serine/threonine-protein kinase Nek6 (Homo sapiens) (UniProt Q9HC98); details: at 0.1 µM
Sequence of Serine/threonine-protein kinase Nek6 (Homo sapiens) (Q9HC98 whole entry): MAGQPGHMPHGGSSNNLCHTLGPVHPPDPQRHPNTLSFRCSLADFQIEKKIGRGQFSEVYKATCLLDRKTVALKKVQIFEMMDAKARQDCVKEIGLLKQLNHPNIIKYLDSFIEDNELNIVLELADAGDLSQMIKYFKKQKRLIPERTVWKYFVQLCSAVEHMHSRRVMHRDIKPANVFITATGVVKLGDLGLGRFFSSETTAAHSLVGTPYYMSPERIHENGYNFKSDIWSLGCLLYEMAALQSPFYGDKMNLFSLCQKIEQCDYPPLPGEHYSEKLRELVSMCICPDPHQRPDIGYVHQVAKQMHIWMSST

[17] = biological target: Serine/threonine-protein kinase Nek6 (Homo sapiens) (UniProt Q9HC98); details: at 1 µM
[18] = biological target: Serine/threonine-protein kinase Nek7 (Homo sapiens) (UniProt Q8TDX7); details: at 0.1 µM
Sequence of Serine/threonine-protein kinase Nek7 (Homo sapiens) (Q8TDX7 whole entry, looked up): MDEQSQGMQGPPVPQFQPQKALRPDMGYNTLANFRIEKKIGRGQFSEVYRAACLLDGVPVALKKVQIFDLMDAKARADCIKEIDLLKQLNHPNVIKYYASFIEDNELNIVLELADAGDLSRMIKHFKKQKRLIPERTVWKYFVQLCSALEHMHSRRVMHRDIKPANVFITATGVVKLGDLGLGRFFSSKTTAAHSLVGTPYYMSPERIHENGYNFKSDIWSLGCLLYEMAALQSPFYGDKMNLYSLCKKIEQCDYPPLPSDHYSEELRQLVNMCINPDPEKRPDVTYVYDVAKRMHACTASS

[19] = biological target: Serine/threonine-protein kinase Nek7 (Homo sapiens) (UniProt Q8TDX7); details: at 1 µM
[20] = biological target: T7, Serine/threonine-protein kinase Nek9 (Homo sapiens) (UniProt Q8TD19); details: at 0.1 µM;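 also: reported value is the mean percent inhibition of NEK9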
T7 sequence (whole entry): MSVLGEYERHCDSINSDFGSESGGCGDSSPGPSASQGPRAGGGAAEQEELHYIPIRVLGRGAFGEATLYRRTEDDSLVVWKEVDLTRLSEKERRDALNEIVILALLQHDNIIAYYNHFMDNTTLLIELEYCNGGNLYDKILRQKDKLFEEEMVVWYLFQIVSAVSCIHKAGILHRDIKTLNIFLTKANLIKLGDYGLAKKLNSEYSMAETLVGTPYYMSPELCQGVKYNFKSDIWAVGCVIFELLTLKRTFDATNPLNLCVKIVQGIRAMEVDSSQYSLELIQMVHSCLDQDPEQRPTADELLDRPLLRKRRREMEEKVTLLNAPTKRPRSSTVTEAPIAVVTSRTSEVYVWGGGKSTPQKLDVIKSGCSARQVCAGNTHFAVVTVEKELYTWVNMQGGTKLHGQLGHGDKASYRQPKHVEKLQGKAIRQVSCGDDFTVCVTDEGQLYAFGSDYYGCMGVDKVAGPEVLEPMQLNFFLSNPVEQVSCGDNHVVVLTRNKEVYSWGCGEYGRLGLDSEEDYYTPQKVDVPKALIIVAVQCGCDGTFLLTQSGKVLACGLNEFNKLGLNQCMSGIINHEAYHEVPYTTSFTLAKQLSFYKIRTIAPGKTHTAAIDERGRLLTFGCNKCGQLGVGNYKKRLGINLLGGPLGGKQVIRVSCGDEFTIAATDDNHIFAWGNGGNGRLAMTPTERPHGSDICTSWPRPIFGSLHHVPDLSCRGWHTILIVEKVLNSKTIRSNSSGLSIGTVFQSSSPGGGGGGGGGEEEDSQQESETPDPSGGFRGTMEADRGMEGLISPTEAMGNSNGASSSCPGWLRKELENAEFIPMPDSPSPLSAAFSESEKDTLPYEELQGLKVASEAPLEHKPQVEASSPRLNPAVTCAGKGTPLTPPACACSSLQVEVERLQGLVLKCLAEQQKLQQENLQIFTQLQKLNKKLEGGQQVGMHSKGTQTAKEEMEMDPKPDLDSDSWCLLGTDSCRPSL

Sequence of Sphingosine kinase 1 (Homo sapiens) (Q9NYA1 whole entry): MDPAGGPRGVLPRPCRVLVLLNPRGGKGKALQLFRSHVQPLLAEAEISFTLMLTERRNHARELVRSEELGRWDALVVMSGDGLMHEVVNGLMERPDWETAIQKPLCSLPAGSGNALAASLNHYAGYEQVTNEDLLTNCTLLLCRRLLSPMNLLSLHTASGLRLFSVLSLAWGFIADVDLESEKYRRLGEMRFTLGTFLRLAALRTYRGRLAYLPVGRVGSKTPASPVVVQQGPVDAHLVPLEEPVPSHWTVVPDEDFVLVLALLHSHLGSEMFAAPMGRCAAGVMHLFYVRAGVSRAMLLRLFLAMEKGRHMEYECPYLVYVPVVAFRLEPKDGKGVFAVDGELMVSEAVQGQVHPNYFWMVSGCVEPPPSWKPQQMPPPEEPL

Compound	inhibition [1]	inhibition [2]	inhibition [3]	inhibition [4]	inhibition [5]	inhibition [6]	inhibition [7]	inhibition [8]	inhibition [9]	inhibition [10]	inhibition [11]	inhibition [12]	inhibition [13]	inhibition [14]	inhibition [15]	inhibition [16]	inhibition [17]	inhibition [18]	inhibition [19]	inhibition [20]
COc1cc2ncn(-c3cc(O[C@@H](C)c4ccccc4Cl)c(C(N)=O)s3)c2cc1OC	-1.61%	-0.7%	0%	6.99%	3.34%	4.16%	8.5%	6.47%	4.88%	5.3%	7.74%	4.69%	19.3%	5.52%	10.4%	1.03%	0.67%	3.47%	4.57%	7.99%
CS(=O)(=O)Nc1ccc(N/C=C2\C(=O)Nc3ccccc32)cc1	0.22%	-1.15%	0.65%	2.93%	0.34%	-1.19%	13.7%	-4.89%	-1.38%	-4.27%	7.71%	-1.43%	-2.34%	-2.87%	-3.33%	-1.58%	-2.98%	-4.38%	-3.48%	-0.57%
Nc1nc(-c2ccccn2)c(-c2ccc3ncccc3n2)s1	-3.49%	-0.63%	-3.19%	2.62%	10.1%	4.74%	9.42%	4.18%	4.54%	3.83%	5.46%	2.32%	4.91%	3.61%	2.7%	3.95%	1.16%	3.03%	2.77%	6.33%
